Bioassay records: PubChem, several laboratories
ADAM10 inh – ADAM10 inhibition, QFRET primary screen; recombinant ADAM10, EDANS/DABCYL FRET peptide cleavage, 3 h; inhibition, % at 7 µM; 370,000 compounds, 0.62% hits; AID 720582;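 active = inhibition above a per-campaign cutoff equal to the mean of compounds falling between control-based bounds plus 3 SD, cut at about 20% in these data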;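 note: 0% = DMSO wells while the 100% control is not disclosed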
Target sequence (O14672 214-748 limits assumed): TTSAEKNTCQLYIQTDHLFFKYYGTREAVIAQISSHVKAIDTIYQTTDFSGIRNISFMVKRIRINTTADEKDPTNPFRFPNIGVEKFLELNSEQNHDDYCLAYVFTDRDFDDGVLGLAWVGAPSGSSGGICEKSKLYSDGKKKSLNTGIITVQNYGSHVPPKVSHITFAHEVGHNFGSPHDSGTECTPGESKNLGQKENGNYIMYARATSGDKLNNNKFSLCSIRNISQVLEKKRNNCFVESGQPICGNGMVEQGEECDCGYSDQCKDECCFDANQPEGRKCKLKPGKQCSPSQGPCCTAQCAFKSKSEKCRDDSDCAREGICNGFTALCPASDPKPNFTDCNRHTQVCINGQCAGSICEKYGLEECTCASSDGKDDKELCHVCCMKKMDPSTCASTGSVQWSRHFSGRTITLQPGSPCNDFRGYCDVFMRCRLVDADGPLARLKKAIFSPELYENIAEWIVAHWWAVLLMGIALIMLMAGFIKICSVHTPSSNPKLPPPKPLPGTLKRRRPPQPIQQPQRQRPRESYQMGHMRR
GRIN3A LBD mod – modulates the human NR3A ligand-binding domain. AID 1259313. NR3A LBD differential scanning fluorimetry, Tm shift; 0% = protein alone, 100% = glycine-bound protein. Tm shift relative to glycine control, % at 25 µM. 340,000 compounds, 2.5% hits;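 active = melting temperature shift of at least 10% of the positive control shift, at one fixed dose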
rCAG binder – molecules binding r(CAG) RNA repeats; r(CAG) RNA repeat, TO-PRO-1 dye displacement fluorescence; inhibition, % at 3 µM; 370,000 compounds, 1.3% hits; AID 651821;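 active = inhibition above the plate cutoff, the mean of all test compounds on that plate plus 3 SD, cut at about 35% in these data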;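 note: 0% = DMSO alone and 100% = 100 µM mitoxantrone as full dye displacement; higher means more dye released from RNA so lower well fluorescence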
ADAM17 inh – ADAM17 inhibition, QFRET primary screen; P78536; recombinant ADAM17, EDANS/DABCYL FRET peptide cleavage; inhibition, % at 6.95 µM; 370,000 compounds, 0.83% hits; AID 720648;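 active = inhibition above the mean of compounds lying between control limits plus 3 SD, set per campaign, cut at about 8.5% in these data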;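 note: 0% = DMSO-only wells as the low control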
AHR act – activates the human aryl hydrocarbon receptor | 320,000 compounds, 2.5% hits | AHR-responsive luciferase reporter cells, luminescence | P35869 | activation, % at 5 µM | AID 2796; in the data active = activation above about 47%;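 note: 0% = vehicle wells and 100% = reference agonist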
proKLK7 act – proKLK7 (human) activation, primary screen; P49862; purified proKLK7, EDANS-DABCYL substrate fluorescence; 100% is mature enzyme control, 0% vehicle; activation, % at 7 µM; 370,000 compounds, 0.9% hits; AID 652039;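 active = activation above the mean of all tested compounds plus 3 SD, computed per campaign excluding outliers beyond control limits, cut at about 13% in these data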
Target sequence (P49862 whole entry, looked up): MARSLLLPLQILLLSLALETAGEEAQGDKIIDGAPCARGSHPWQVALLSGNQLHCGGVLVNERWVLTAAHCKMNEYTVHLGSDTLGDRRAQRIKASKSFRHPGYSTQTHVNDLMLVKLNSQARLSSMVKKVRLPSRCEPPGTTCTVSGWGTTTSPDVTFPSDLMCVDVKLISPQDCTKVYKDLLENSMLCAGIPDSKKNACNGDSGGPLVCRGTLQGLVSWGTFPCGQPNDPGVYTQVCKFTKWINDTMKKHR
rCAG bind conf – r(CAG) RNA repeat binding, confirmation | shares compounds with rCAG binder | TO-PRO-1 dye displacement fluorescence | inhibition, % at 3 µM | 4,300 compounds, 70% hits;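 active = inhibition above a per-plate cutoff, the mean inhibition of sample wells plus 3 SD, cut at about 35% in these data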;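 note: loss of TO-PRO-1 fluorescence as compound displaces dye from 1x1 AA loop RNA; 0% = DMSO only wells and 100% = 100 µM mitoxantrone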
DNA CAG counter – DNA CAG dye complex inhibition counter-screen | inhibition, % at 3 µM | AID 652068 | d(CAG) DNA oligo TO-PRO-1 dye displacement, fluorescence | 4,300 compounds, 94% hits | shares compounds with rCAG binder;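 active = inhibition above its plate's cutoff, the mean test-well inhibition plus 3 SD, cut at about 4.8% in these data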;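 note: 0% = DNA dye mix with DMSO and 100% = 100 µM mitoxantrone; hits displace the dye from DNA and so lower well fluorescence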
dCAG dye DR – DNA CAG dye complex inhibition, dose response counter-screen. shares compounds with rCAG binder. DNA CAG/GTC duplex TO-PRO-1 dye displacement fluorescence. IC50, µM. 250 compounds, 20% hits. AID 686960; in the data active = IC50 below about 10 µM
* hit, by the source's call; i = inactive; . = no result shown. Shown are actives, neighbours in structure and some others; about 7% of the full set was active somewhere.

SMILES | ADAM10 inh | GRIN3A LBD mod | rCAG binder | ADAM17 inh | AHR act | proKLK7 act | rCAG bind conf | DNA CAG counter | others
Cc1cc(N2CCNC[C@@H]2C)ccc1N1CCS(=O)(=O)CC1 | -6.8 | . | 1.7 | -2.5 | . | 0.3 | . | .
COc1ccc(OC)c(C(=O)c2c(C)oc3cc([N+](=O)[O-])c(O)c([N+](=O)[O-])c23)c1 | 2.9 | -0.2 | 35.0* | -0.3 | -3.0 | 0.4 | 20.8 | 4.2
CCCCNC(=O)NS(=O)(=O)c1ccc(NC(=O)CSc2nnc(-c3cccs3)n2-c2ccc(OC)cc2)cc1 | 5.6 | . | 53.9* | 2.1 | . | 0.0 | 62.1* | 22.7*
CC(=O)N1CCc2c1cccc2S(=O)(=O)NC(CC(C)C)C(=O)Nc1ccccc1C (stereo not given) | 4.4 | . | 2.9 | -3.0 | . | -0.4 | . | .
Cc1ccc(OCc2nc3ccccc3n2C(C(=O)NC(C)(C)C)c2ccncc2)cc1 (stereo not given) | -9.1 | . | -0.2 | -6.5 | . | 0.8 | . | .
CC(=O)N1c2ccccc2C(C)=NCC1C(=O)NC1CCCCC1 (stereo not given) | -6.5 | . | -1.4 | -3.6 | . | 0.1 | . | .
Nc1nc(-c2cc(O)ccc2[N+](=O)[O-])cc(-c2ccccc2)c1[N+](=O)[O-] | -3.9 | 11.4* | 56.5* | -6.8 | . | 0.5 | 44.2* | 24.4*
c1ccc(-c2cn3nc(-c4ccccc4)cnc3n2)cc1 | -50.1 | -2.8 | -0.1 | -15.6 | 1.7 | -3.1 | . | .
Nc1nn2c(-c3ccccc3)cc(=O)[nH]c2c1N=Nc1ccc(Br)cc1 | -3.4 | 24.8* | 34.6* | 0.3 | . | -0.1 | 80.1* | 39.5*
O=C(OCc1cn(Cc2cccc(Cl)c2)nn1)N1CCOCC1 | -2.7 | . | 1.4 | -8.6 | . | 0.1 | . | .
Cc1ccc(-c2nc(Nc3cccc(O)c3)c3ccccc3n2)cc1 | -19.9 | 42.4* | 37.1* | -15.3 | 31.3 | 1.5 | 32.3 | 10.2*
CCOC1=CC2=C(C(=O)C(Cl)=CC2=O)[C@@H]2CN(S(=O)(=O)c3ccc(C)cc3)[C@@H](c3ccccc3)[C@H]12 | 3.6 | . | 72.5* | 3.2 | . | -0.1 | 56.6* | 21.4*
N#Cc1c(-c2ccccc2)nc(SCC(=O)Nc2nnc(C(F)(F)F)s2)[nH]c1=O | 6.3 | 1.1 | 46.4* | 0.0 | 0.9 | -0.4 | 22.8 | 5.6*
OC(c1ccc(F)cc1)c1nc(-c2cc3ccccc3o2)cs1 (stereo not given) | 5.7 | . | 3.1 | 5.3 | . | 0.2 | . | .
COC(=O)CCC(NS(=O)(=O)OCC(Cl)(Cl)Cl)c1ccccc1 (stereo not given) | 1.7 | -1.4 | -3.5 | -3.2 | 0.7 | -0.3 | . | .
O=c1nc2ccc(Cl)cn2c2ccc(S(=O)(=O)N3CCCCC3)cc12 | i | -0.9 | 40.7* | -195.7 | -6.8 | -9.0 | 7.6 | 4.4*
Cc1ccc([C@H]2C(C(=O)O)=CC[C@@H](c3ccc(C)cc3)N2S(=O)(=O)c2ccc(C)cc2)cc1 | -1.3 | -1.2 | 76.2* | -3.5 | -0.3 | 0.2 | 66.7* | 29.6*
O=C1NC(c2ccc3c(c2)OCO3)c2c(-c3ccccc3)n[nH]c21 (stereo not given) | 3.2 | . | 4.7 | 2.9 | . | -0.4 | . | .
COc1cc([C@@H]2CC=C(C(=O)O)[C@H](c3ccc(C)cc3)N2S(=O)(=O)c2ccc(C)cc2)cc(OC)c1OC | -3.0 | -0.5 | 34.9* | 0.7 | -0.1 | -0.4 | 42.1* | 8.6*
COc1ccc(Cn2c(O)c(/C=N/NC(=O)c3cccnc3)c3ccccc3c2=O)cc1 | -141.6 | -3.4 | 75.5* | -50.4 | . | -4.3 | 70.8* | 32.7* | dCAG dye DR=i
COc1ccc(NC(=O)c2cc(C3CCCCN3S(=O)(=O)c3ccc(F)cc3F)on2)c(C)c1 (stereo not given) | 12.2 | . | 1.8 | 5.3 | . | 0.8 | . | .
COC(=O)c1sc(-c2ccc(C(C)(C)C)cc2)cc1NC(=O)c1ccccc1C(=O)O | -28.9 | -437.0 | 70.1* | -14.9 | -6.2 | -0.1 | 83.5* | 46.1*
FC(F)(F)c1nnc2c(Sc3ccccc3)nc3ccccc3n12 | 5.8 | 0.3 | -1.7 | -2.0 | 16.4 | -1.0 | . | .
CCOC(=O)c1c(NC(=O)C2C3C=CC(C3)C2(C)C(=O)O)sc2c1CCCC2 (stereo not given) | -27.4 | -1.3 | 43.3* | -11.2 | 0.2 | 0.9 | 46.2* | 15.1*
COC(=O)C1CN(Cc2ccc(OC)cc2)CCS(=O)(=O)N1Cc1ccc(Cl)cc1 (stereo not given) | -5.7 | . | 8.4 | -2.2 | . | 0.2 | . | .
SMILES | ADAM10 inh | GRIN3A LBD mod | rCAG binder | ADAM17 inh | AHR act | proKLK7 act | rCAG bind conf | DNA CAG counter | others
NCCCCc1ccc2ccc3cccc4ccc1c2c34 | -131.7 | -2.2 | 19.7 | -71.6 | . | -1.7 | . | .
COC(=O)C[C@@H]1CC[C@H]2[C@@H](COc3ccc(NS(=O)(=O)c4ccccc4F)cc3C(=O)N2C)O1 | -2.5 | . | 1.1 | -1.8 | . | -0.2 | . | .
COc1ccc(-n2c(SCc3nc4ccccc4[nH]3)nc3ccccc3c2=O)cc1 | -6.4 | . | 9.2 | 0.4 | . | -0.6 | . | .
COc1cc(OC)cc(-c2c(C#Cc3ccsc3)c3cc(-c4ccc5[nH]ccc5c4)ccc3n2C)c1 | -44.0 | 5.7 | 37.0* | -14.1 | 7.5 | -5.6 | 33.3 | 21.5*
CCOc1ccc(-n2c(SCC(=O)Nc3ccc(S(=O)(=O)Nc4nccs4)cc3)nnc2-c2ccncc2)cc1 | 1.8 | . | 69.5* | 1.5 | . | 0.0 | 58.7* | 26.4*
N#Cc1c(SCC(=O)Nc2cccc(C(F)(F)F)c2)sc2c(O)cc(=O)[nH]c12 | -2.0 | 10.3* | 51.7* | -1.2 | 3.3 | -2.5 | 35.1* | 15.0*
COC(=O)Cc1nnn2c1[C@@H](C)[C@@H](c1ccccc1Br)O[C@@H](C)C2 | -0.1 | . | 2.9 | -2.1 | . | -0.2 | . | .
Nc1c(C=C2C=CC(=O)C=C2)c(=O)nc2snc(SCc3ccccc3)n12 | -0.7 | 18.1* | 51.7* | -2.7 | 8.6 | 0.0 | 49.7* | 16.4*
O=C(N/N=C/c1cc([N+](=O)[O-])ccc1O)NC12CC3CC(CC(C3)C1)C2 | 3.1 | 8.1 | 62.9* | -5.3 | -1.4 | 0.0 | 36.3* | 9.5*
Cc1cc2nc(-c3ccco3)c(Cc3ccccc3C(F)(F)F)n2c(C)c1Br | -8.3 | . | 47.1* | -3.1 | . | 0.6 | 36.8* | 13.9*
O=C(O)CSc1cc(C(=O)c2cc(F)ccc2O)cn2c(=O)c3c(-c4ccccc4)csc3nc12 | -11.2 | 4.0 | 84.6* | -2.5 | 3.8 | 6.5 | 90.4* | 70.2*
